Here are results for 40 compounds from PubChem BioAssay (Tox21).

Where “and” joins values, the source holds several entries; their conditions need not be identical. Equal entries are not always repeated. Records with an inconclusive call do not appear. A call without a number means that no potency is given here. More than one record can exist for a structure, and the calls need not agree. Calls of active or inactive are those of the source. Calls come from the whole dose curve; as a rule, active = well fitted activation curve with a large enough effect in the repeat runs; inconclusive = weak or mixed curves; inactive = no such curve, though single readings can be large or run the other way.
Potency is the fitted concentration of half-maximal effect.

The assay is described as follows: qHTS assay for small molecules that induce genotoxicity in human embryonic kidney cells expressing luciferase-tagged ATAD5 (AID 651632). Note: nearly all actives have a fitted effect of over 15% in size. The settings on record: HEK293T ATAD5-luciferase induction, 16 h; series mostly up to 83.3 µM. From the text:
U.S. Tox21 Program National Center for Advancing Translational Sciences [NCATS] NIH Chemical Genomics Center [NCGC] U.S. Environmental Protection Agency [EPA] National Institutes of Environmental Health Sciences [NIEHS] National Toxicology Program [NTP] U.S. Food and Drug Administration [FDA] Tox21 Assay Overview: As cancer cells divide rapidly and during every cell division they need to duplicate their genome by DNA replication. The failure to do so results in the cancer cell death. Based on this concept, many chemotherapeutic agents were developed but have limitations such as low efficacy and severe side effects etc. A new cell based assay was developed to find the compounds that effectively block DNA replication either by directly damaging DNA or by inhibiting other cellular mechanisms. Enhanced Level of Genome Instability Gene 1 (ELG1; human ATAD5) protein levels increase in response to various types of DNA damage. Using a luciferase reporter-gene tagged with ATAD5, a cell-based assay [developed by Kyungjae Myung, NHGRI, NIH] was used to measure the induction of ATAD5 in human embryonic kidney cells (HEK293T). So, increase in luciferase activity can be used to identify the compounds that cause genetic stress.
Tox21 Assay Protocol Summary: For genotoxicity screening, 2,000 cells in 5 uL/well were dispensed into white, solid-bottom 1536-well plates using a Multidrop Combi (Thermo Scientific) dispenser. Following transfer of 23 nL compound or DMSO vehicle by a pin tool, the plates were incubated 16 hr at 37C and 5% CO2. 5 ul Amplite (AAT Bioquest, Inc.) was then added to each plate and following 30 min incubation at room temperature, luciferase activity was quantified on a ViewLux CCD-based plate reader.
A general note: In qHTS, concentration-response curves come from the screen itself.
For the compound `NC(Cc1ccc(Cl)cc1)C(=O)O` (stereo not given), the Potency entry was “inactive”. For the compound `O=C(Cl)c1cccc(C(=O)Cl)c1`, the Potency entry was “inactive”. As to `CC1=CC(=O)c2ccccc2C1=O`, the Potency result is “inactive”. For the compound `CNC1(C)C2CCC(C2)C1(C)C` (stereo not given), the Potency result is “inactive”. With `O=C(Nc1ccccc1SSc1ccccc1NC(=O)c1ccccc1)c1ccccc1` the entry was “inactive”; with `CC(=O)Nc1ccc(C(=O)CCl)cc1`, “inactive and 24.3 µM (active)”; with `CO[Si](OC)(OC)c1ccccc1`, “inactive”. Under `O=C(O)c1cn(-c2ccc(F)cc2)c2cc(N3CCNCC3)c(F)cc2c1=O` stands “inactive”; under `CCN(CC)C(=S)SSC(=S)N(CC)CC`, 11.9 µM (active) and 61.1 µM (active) and 13.7 µM (active); under `CC[C@]1(O)C[C@@H]2CN(CCc3c([nH]c4ccccc34)[C@@](C(=O)OC)(c3cc4c(cc3OC)N(C)[C@H]3[C@@](O)(C(=O)OC)[C@H](OC(C)=O)[C@]5(CC)C=CCN6CC[C@]43[C@@H]65)C2)C1`, 1.19 µM (active) and 266 nM (active).

For the compound `NCCCCCC(=O)O`, the Potency entry was “inactive”. Under `CN(C)c1ccc2nc3ccc(=[N+](C)C)cc-3sc2c1` stands “inactive”; under `Cc1cc(OCCOCC[N+](C)(C)Cc2ccccc2)ccc1C(C)(C)CC(C)(C)C`, “inactive”. Take `Cc1c(O)cccc1C(=O)N[C@@H](CSc1ccccc1)[C@H](O)CN1C[C@H]2CCCC[C@H]2C[C@H]1C(=O)NC(C)(C)C`: the Potency entry was “inactive”. For `CC(C)(c1ccccc1)c1ccc(Nc2ccc(C(C)(C)c3ccccc3)cc2)cc1`, the Potency result was “inactive”. For `CCCOC(=O)c1cc(O)c(O)c(O)c1`, the Potency result was “inactive”. Under `CCn1cc(C(=O)O)c(=O)c2cc(F)c(N3CCNC(C)C3)c(F)c21` (stereo not given) stands “inactive”; under `Nc1ccc2cc3ccccc3cc2c1`, 27.8 µM (active).

Turning to `C=C(C)C(=O)O`, the Potency result is “inactive”. Under `O=c1n(CC2CO2)c(=O)n(CC2CO2)c(=O)n1CC1CO1` (stereo not given) stands 23.7 µM (active) and 24.2 µM (active) and 54.5 µM (active); under `O=C1OC2(c3ccc(O)cc3Oc3cc(O)ccc32)c2ccccc21`, “inactive”; under `c1ccc2c(c1)CCCC2C1=NCCN1` (stereo not given), “inactive”. Turning to `NC(N)=NC(=O)Cc1c(Cl)cccc1Cl`, the Potency entry was “inactive”. Consider `C=CS(=O)(=O)O`, for which the Potency result was “inactive”. Under `C1COC(NC(C2CC2)C2CC2)=N1` stands “inactive”; under `c1ccc2c(c1)-c1cccc3c1c-2cc1ccccc13`, “inactive”; under `CC(=O)O[C@]1(C(C)=O)CC[C@H]2[C@@H]3C[C@H](C)C4=CC(=O)CC[C@]4(C)[C@H]3CC[C@@]21C`, “inactive”. As to `O=C(O[C@@H]1Cc2c(O)cc(O)cc2O[C@@H]1c1cc(O)c(O)c(O)c1)c1cc(O)c(O)c(O)c1`, the Potency entry is “inactive”.

As for `Cc1cc(C2(c3cc(C)c(O)cc3C)OS(=O)(=O)c3ccccc32)c(C)cc1O`, the Potency result is “inactive”. For `CCOc1ccccc1C(N)=O`, the Potency result was “inactive”. Under `CC(N)=O` stands “inactive”; under `CCN(CC)c1ccc2c(C)cc(=O)oc2c1`, “inactive”. Under `CC(=O)N[C@@H](CS)C(=O)O` stands “inactive”; under `CC1COc2c(N3CCN(C)CC3)c(F)cc3c(=O)c(C(=O)O)cn1c23` (stereo not given), “inactive”; under `COC(c1ccccc1)(c1ccccc1)[C@H](Oc1nc(C)cc(C)n1)C(=O)O`, “inactive”. With `COC(=O)/C=C/c1ccccc1` the entry was “inactive”; with `N[C@@H]1CONC1=O`, “inactive”; with `Cc1ccnc2c1NC(=O)c1cccnc1N2C1CC1`, “inactive”. Regarding `CC(=O)C1=C(C)[C@@H]2C[C@@]3(C1)[C@H](C)CC[C@H]3C2(C)C`, the Potency entry was “inactive”.

`Cc1cc(C(C)(C)C)c(O)c(C(C)(C)C)c1`: the Potency entry was “inactive”.
